Results on seven compounds are retold here after PubChem BioAssay AID651784 (National Center for Advancing Translational Sciences (NCATS), 2012).

Records with an inconclusive call do not appear. Active and inactive are the calls of the source. Calls come from the whole dose curve; as a rule, active = well fitted inhibition curve with a large enough effect; inconclusive = small, poorly fitted or top-dose-only effect; inactive = no such curve, though single readings can be large or run the other way.
Potency is the fitted concentration of half-maximal effect.

This assay can be described thus: Acumen qHTS Assay for Inhibitors of the mTORC1 Signaling Pathway in MEF (Tsc2-/-, p53-/-) Cells: Hit Validation.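 For activity change, negative = inhibition: cells exposed to compound for 24 hours; plate controls were DMSO for no effect and 7.5 nM rapamycin control for full effect.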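 Note: phospho-rpS6 Ser235/236 immunofluorescence normalized to propidium iodide cell count; nearly all actives have a fitted effect of over 65% in size.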 The conditions noted are these: Acumen imaging; activity change, negative = inhibition: at 37.3 µM (top of the series). In general terms: Quantitative high-throughput screening tests each substance at several concentrations.
With `Cc1nc2nncn2c(NCc2ccc(F)cc2)c1C`, the activity change, negative = inhibition was -42.2%.

`CC1=C(C(=O)OC2CCCC2)C(c2ccccc2Cl)CC(=O)N1` (configuration not stated): the activity change, negative = inhibition is -10.6%.

As to `COc1ccc(CCNC(=O)C(C)n2nc(C)c3sc4ccccc4c3c2=O)c(OC)c1` (configuration not stated), the activity change, negative = inhibition was -17.7%.

Turning to `CCCCN(CC)CCNC(=O)C1CCN(c2nnc(C)c3c(C)n(-c4ccc(C)cc4)nc23)CC1`, the activity change, negative = inhibition is -14.5%.

Turning to `O=C(CN(CCc1ccccc1)S(=O)(=O)c1ccccc1)NCc1ccc(Cl)cc1`, the activity change, negative = inhibition was -3.71%.

In the case of `O=c1oc2ccccc2cc1-c1cn2cc(Cc3ccccc3F)sc2n1`, the Potency is 16.5 µM (active).

For `Cc1cccc(NC(=O)c2c(N)sc3c2CCC(C)C3)c1` (configuration not stated), the activity change, negative = inhibition was determined as 15.3%.
